The values below come from PubChem BioAssay.

Assay [1] has as its system Human papillomavirus type 1a protein E7 (residues 44-93). The assay can be described thus: HPV1a E7 fragment binders on microarrays, primary screen, biochemical, small-molecule microarray, residues 44-93, 635 nm fluorescence (AID 1108).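 Also: E7 fragment applied at 1 µg/mL in TBST for 1 h at 4 C; score combines spot fluorescence with its signal to noise ratio.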 The following applies: small-molecule microarray binding, fluorescence 635 nm; higher = more signal.
The nature of assay [2]: modulators of HCV replicon luciferase signal, primary screen, HCV replication inhibitor project, Huh7 cells, luciferase reporter (AID 1109).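 Also: huh7 hepatoma cells harbouring a luciferase neomycin HCV replicon reporter; luciferase luminescence as measure of HCV replicon replication; test concentration not given here.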 To be noted: 48 h, higher = more signal. Background: In antiviral work, replicon cells carry a viral genome segment that copies itself.
In assay [3] the target is Left-right determination factor 2 (Homo sapiens) (UniProt O00292). The assay can be described thus: LEFTY2 binders on small-molecule microarrays, primary screen, biochemical, small-molecule microarray, 635 nm fluorescence scan (AID 1110). The following applies: LEFTY2 binding, higher = more signal.
Assay [4] addresses Calmodulin-1 (Homo sapiens) (UniProt P0DP23). As to the kind of experiment: CALM1 binders on microarrays, EGTA buffer, profiling panel, biochemical, small-molecule microarray, Cy5-labelled CALM1 (AID 1111).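 Also: labelled calmodulin applied in Tris saline Tween buffer holding calcium plus EGTA and DTT.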 To be noted: Cy5-CALM1 binding fluorescence, higher = more signal.
Assay [5] has the same target. As to the kind of experiment: calcium-bound CALM1 binders on microarrays, profiling panel, artefact control for SMM control-protein annotation, biochemical, small-molecule microarray, Cy5-labelled CALM1, plus calcium (AID 1112).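 Also: score merges spot fluorescence with signal to noise from triplicate slides.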 The following applies: Cy5-CALM1 binding fluorescence, higher = more signal.
Assay [6] can be described thus: small-molecule microarray binders of probe aWnt5a, primary screen, biochemical, biotinylated probe, 635/667 nm fluorescence (AID 1113).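 Also: score merges 667 nm fluorescence intensity with signal-to-noise per printed feature.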 The following applies: higher = more signal.
Assay [7] can be described thus: small-molecule microarray binders of probe aShh, primary screen, biochemical, biotinylated probe, 635/667 nm fluorescence (AID 1114).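 Also: probe is biotin-labelled aShh protein from a stem cell growth factor screen; measures binding of labelled protein to compounds printed on the slide; score merges feature fluorescence at 667 nm with signal-to-noise.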 To be noted: higher = more signal.
Assay [8] in a line: small-molecule microarray binders of probe aNog, primary screen, biochemical, biotinylated probe, 635/667 nm fluorescence (AID 1115).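 Also: probe is biotinylated aNog protein used at 0.15 µg/mL for 1 h at 4 C; z-score combines 667 nm fluorescence of each spot with its signal to noise.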 To be noted: higher = more signal.
For assay [9], the target named is Torsin-1A-interacting protein 1 (Homo sapiens) (UniProt Q5JTV8). The assay can be described thus: LAP1 binders from COS7 cell lysate, primary screen, small-molecule microarray, 635/667 nm fluorescence (AID 1116). To be noted: COS7-hLAP1 lysate binding, 635 nm fluorescence, higher = more signal.
Assay [10] deals with Alpha-bungarotoxin (Bungarus multicinctus) (UniProt P60615). As to the kind of experiment: alpha-bungarotoxin binders on microarray, profiling panel, artefact control for SMM control protein annotation, biochemical, small-molecule microarray, Alexa647 label, 635/667 nm fluorescence (AID 1117). To be noted: alpha-BTX-A647 binding fluorescence, higher = more signal.

Structures are written as SMILES.

Torsin-1A-interacting protein 1 (Homo sapiens), sequence (Q5JTV8 whole entry, looked up): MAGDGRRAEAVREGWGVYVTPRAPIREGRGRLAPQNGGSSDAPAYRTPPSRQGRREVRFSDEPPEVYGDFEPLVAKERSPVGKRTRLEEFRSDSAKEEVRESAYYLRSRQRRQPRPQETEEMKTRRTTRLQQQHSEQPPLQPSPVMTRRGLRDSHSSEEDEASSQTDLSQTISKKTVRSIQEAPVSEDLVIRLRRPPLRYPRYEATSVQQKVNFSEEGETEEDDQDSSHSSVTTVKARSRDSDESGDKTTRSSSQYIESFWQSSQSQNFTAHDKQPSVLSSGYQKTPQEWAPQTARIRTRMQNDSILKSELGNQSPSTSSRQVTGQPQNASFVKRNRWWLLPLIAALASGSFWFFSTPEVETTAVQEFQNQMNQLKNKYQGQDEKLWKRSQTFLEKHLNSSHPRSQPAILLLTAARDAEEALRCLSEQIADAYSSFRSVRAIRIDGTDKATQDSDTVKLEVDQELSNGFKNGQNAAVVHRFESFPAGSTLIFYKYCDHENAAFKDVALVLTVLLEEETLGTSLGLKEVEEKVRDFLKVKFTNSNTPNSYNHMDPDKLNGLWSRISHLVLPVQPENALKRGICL
Alpha-bungarotoxin (Bungarus multicinctus), sequence (P60615 whole entry, looked up): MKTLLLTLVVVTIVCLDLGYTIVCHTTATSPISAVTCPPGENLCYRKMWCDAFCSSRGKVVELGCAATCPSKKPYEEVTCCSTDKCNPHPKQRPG
Left-right determination factor 2 (Homo sapiens), sequence (O00292 whole entry, looked up): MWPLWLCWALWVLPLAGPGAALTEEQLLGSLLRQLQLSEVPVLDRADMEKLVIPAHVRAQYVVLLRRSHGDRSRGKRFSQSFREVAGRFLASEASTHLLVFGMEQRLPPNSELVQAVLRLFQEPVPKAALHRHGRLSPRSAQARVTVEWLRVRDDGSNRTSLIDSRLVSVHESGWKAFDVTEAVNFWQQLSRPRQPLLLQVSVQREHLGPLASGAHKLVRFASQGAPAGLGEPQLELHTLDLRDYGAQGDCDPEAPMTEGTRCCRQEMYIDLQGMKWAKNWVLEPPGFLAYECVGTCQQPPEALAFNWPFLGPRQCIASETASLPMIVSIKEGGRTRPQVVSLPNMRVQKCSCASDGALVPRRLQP

As to `COC(=O)[C@@]1(Cc2ccc(F)cc2)[C@H]2c3cc(C(=O)N(C)C)n(CC4CC4)c3C[C@H]2CN1C(=O)c1ccccc1`, the composite z-score in assay [1] came to 1.45; in [3], 0.0265; in [4], 2.21; in [5] it was 1.39; in assay [6] it was 1.05; in assay [7], 1.38. The composite z-score came out at 0.816 in [8], 0.156 in [9] and 1.69 in [10]. The molecule further registered a z-score in assay [2] of -1.14.

As for `CC(C)OC(=O)C=C1C[C@@H](c2ccccc2C(F)(F)F)O[C@@H](c2ccccc2C(F)(F)F)O1`, the composite z-score in [1] is 0.706; in assay [3], 0.351; in assay [4], -0.21; in [5], -0.624; in [6] it was -0.13; in assay [7] it was -0.2. For the same molecule, the composite z-score in assay [8] was 0.0234; in [9], -0.281; in [10] it was 0.497. Moreover, the z-score in assay [2] was -0.384.

As to `COc1ccc(C(=O)Nc2cccc(CN3C(=O)[C@]4(O[C@H](CCO)[C@@H]([Si](C)(C)c5ccc(OC)cc5)[C@@H]4C)c4ccccc43)c2)cc1`, the composite z-score in [1] is 1.28; in [3], 0.442; in assay [4] it was 0.123; in assay [5], 0.0559; in assay [6], 0.0194; in assay [7] it was -0.133. The composite z-score in assay [8] worked out at 0.6; in assay [9] it was 0.603; in [10], 0.805. The molecule also showed a z-score in assay [2] of -5.16.

For `COCCOC(=O)N1C(=O)[C@@]2(c3cc(C#CCCO)ccc31)[C@H](C(=O)N1CCc3cc(OC)c(OC)cc3C1)[C@H]1C(=O)O[C@H](c3ccccc3)[C@H](c3ccccc3)N1[C@@H]2c1ccc(O)cc1`, the composite z-score is 1.41 in assay [1]; 0.332 in assay [3]; 0.527 in assay [4]; 0.294 in [5]; -0.1 in [6]; 0.123 in assay [7]. The composite z-score in [8] was 0.119; in assay [9], 0.987; in [10], 1.24. Besides, the z-score in [2] is -1.34.

As for `C=CC[C@@]1(C(=O)NCc2ccccc2)N=C(c2ccc(OCCCO)cc2)O[C@@H]1c1ccccc1N=[N+]=[N-]`, the composite z-score in [1] is 1.25; in assay [3], -0.258; in [4] it was 1.17; in assay [5] it was 0.399; in assay [6] it was 0.0839; in [7], 0.171. Further, the values for the composite z-score in assay [8], in [9] and in assay [10] were 1.74, 1.44 and 1.82, respectively. For the same molecule, the z-score in assay [2] is -0.874.

Take `C=CC[C@@]1(C(N)=O)N=C(c2ccc(OCCCO)cc2)O[C@@H]1c1ccccc1CN=[N+]=[N-]`: the composite z-score in assay [1] was 1.39; in assay [3] it was -0.294; in [4] it was 1.64; in [5], 0.767; in assay [6], 0.0597; in assay [7], 0.166. Moreover, the figures for the composite z-score in [8], in assay [9] and in [10] were 0.661, 1.91 and 0.834, respectively. This molecule also had a z-score in assay [2] of -1.56.

As to `COc1ccc(C(=O)Nc2ccc(CN3C(=O)[C@@]4(O[C@@H](CCn5cc([C@H](O)c6ccccc6)nn5)[C@H]([Si](C)(C)c5ccc(OC)cc5)[C@H]4C)c4ccccc43)cc2)cc1`, the composite z-score is 1.26 in assay [1]; -0.553 in [3]; 0.168 in assay [4]; -0.0823 in assay [5]; -0.0896 in assay [6]; -0.0337 in assay [7]. Moreover, the composite z-score came out at 0.103 in assay [8], 0.485 in [9] and 0.572 in assay [10]. In assay [2], this molecule gave a z-score of -4.67.

For `[N-]=[N+]=NCc1ccccc1C[C@]1(C(=O)NCC(O)CO)N=C(c2ccc(OCCCO)cc2)O[C@H]1c1ccccc1` (stereo not given in full), the composite z-score in assay [1] is 0.722; in assay [3], -1.84; in assay [4], 1.51; in assay [5], 1.24; in assay [6] it was -0.0405; in assay [7], -0.0211. Moreover, the composite z-score was 1.06 in assay [8], 0.846 in assay [9] and 0.19 in [10]. Also, the z-score in assay [2] is -1.82.

As for `CCCCc1cn(C[C@H](Cc2ccccc2)NC(=O)N[C@H](CO)CCc2oc(C(C)=O)c(C(=O)OC)c2C(=O)OC)nn1`, the composite z-score is 1.39 in assay [1]; 1.26 in assay [3]; 0.451 in assay [4]; -0.693 in [5]; -0.0045 in assay [6]; 0.184 in [7]. The figures for the composite z-score in [8], in assay [9] and in assay [10] were -0.0965, 0.644 and 0.463, respectively. Besides, in assay [2], the z-score is -0.639.

As to `COc1ccc(C(O)C2C=CC3C(=O)NC(=O)C3N2Nc2ccccn2)cc1` (stereo not given), the composite z-score in [1] is -1.08; in [3], 0.494; in assay [4], -1.3; in [5], -0.498; in assay [6], 0.0158; in assay [7], -0.106. The composite z-score in assay [8] is 0.0861; in assay [9], 0.658; in assay [10], -0.0568. In assay [2], this molecule displayed a z-score of 0.824.

With `COC(=O)[C@@]1(Cc2ccccc2)[C@H]2c3cc(C(=O)N4CCCC4)n(CC4CC4)c3C[C@H]2CN1C(=O)c1ccccc1`, the composite z-score in assay [1] stood at 1.39; in [3], 0.192; in assay [4], 1.13; in assay [5], 0.697; in assay [6], 0.647; in assay [7] it was 0.834. Moreover, the composite z-score is 2.57 in [8], 0.079 in [9] and 0.615 in assay [10]. This molecule came in with a z-score in assay [2] of -2.17.

As for `COCCOC(=O)N1C(=O)[C@@]2(c3cc(C#Cc4ccc(OC)cc4)ccc31)[C@H](c1ccc(O)cc1)N1[C@H](c3ccccc3)[C@H](c3ccccc3)OC(=O)[C@H]1[C@@H]2C(=O)NC[C@H](O)c1ccccc1`, the composite z-score in assay [1] is 1.44; in assay [3], 0.598; in [4] it was 1.18; in assay [5], -0.209; in assay [6] it was 0.0809; in [7], 0.692. Besides, the figures for the composite z-score in assay [8], in assay [9] and in assay [10] were -0.467, 0.681 and 1.54, respectively. The molecule also gave a z-score in assay [2] of -2.2.

Turning to `C=CCOC(=O)[C@@H]1[C@H]2C(=O)O[C@H](c3ccccc3)[C@H](c3ccccc3)N2[C@H](c2ccc(OCCOC(=O)[C@@H]3C[C@@H]4C(=O)N[C@@H](CCCCN(C)C)C(=O)N4[C@@H]3c3ccc(O)cc3)cc2)[C@@]12C(=O)Nc1ccc(I)cc12`, the composite z-score in [1] was 1.34; in assay [3] it was 0.696; in assay [4] it was 0.846; in [5], -0.0759; in assay [6], -0.0927; in [7] it was 0.432. Besides, the composite z-score in assay [8] was -0.12; in assay [9], 0.454; in assay [10], 0.78. The z-score in [2] is -2.84.
